Test results: PubChem BioAssay (NCI)
Compounds without any hit were thinned out: in the full panel of roughly 83,000, 20% have a hit.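 Growth was measured after 48 h exposure to one concentration of compound in 96-well plates. Values under 10 count as active.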 A number with no mark means an inactive call. Activity calls are given as the source filed them.

Test system: A549/ATCC NSCLC
Assay: NCI-60 one-dose screen, 48 h (100 = growth as untreated, 0 = no growth, -100 = all killed)
Settings: 10 µM unless noted
Method: Growth inhibition of the A549/ATCC human Non-Small Cell Lung tumor cell line is measured as a screen for anti-cancer activity. Cells are grown in 96 well plates and exposed to the test compound for 48 hours. Compounds are tested at a single concentration, which is 10^-5 M for most compounds. The reported endpoint is percent growth (GI% or GIPRCNT), where numbers from 0 - 100% represent growth inhibition, and numbers from -100% - 0 represent cell death. For example, a value of 40 represents 60% growth inhibition. A value of 0 means no net growth occurred over the course of the experiment. A value of -40 indicates 40% of cells at the beginning of the experiment died by the end of the experiment. A value of -100 means all cells are dead at the end of the experiment.
NCI-60 Human Tumor Cell Lines Screen was performed using the standard one-dose NCI protocol, which is described in more detail at https://dtp.cancer.gov/discovery_development/nci-60/default.htm.
Compounds with GIPRCNT values below 10 were considered active. Activity score was based on GIPRCNT using the following formula: […]
Score is 0 for GIPRCNT values of 100 or above, 50 for GIPRCNT values of 0, and 100 for GIPRCNT values of -100.

First: O=C(Nc1ncc(Cc2ccccc2)s1)c1cc(-c2ccccc2)nc2ccccc12
Second: O=C(CSc1nnc(-c2cc(-c3ccc(Cl)cc3)nc3ccccc23)n1-c1ccccc1)Nc1ccc(Cl)cc1
The growth of the first is higher: 98.2% for the first, 96.2% for the second.

Going from `C#C[C@]1(O)CC[C@H]2[C@@H]3CC=C4c5sc(-c6ccccc6)nc5CC[C@]4(C)[C@H]3CC[C@@]21C` to `COc1ccc(NC(=O)CSc2oc(-c3ccccc3)nc2S(=O)(=O)c2ccc(Cl)cc2)c(OC)c1`, the growth falls from 101% to 49.2%.

Going from `C#CCOc1ccc(C2=NN(C)C3N=C(Cl)c4ncn(C)c4N23)cc1OCC#C` (stereo not given) to `Cc1nn(C)c2ncnc(Nc3ccccc3Br)c12`, the growth falls from 104% to 99.3%.

Compared with `FC(F)(F)c1cccc(-c2nnn(Cc3cc(-c4cccc(Cl)c4)no3)n2)c1`, `COc1cccc(-c2nn(-c3ccccc3)cc2-c2ccnc(-c3cccnc3)c2)c1` is lower in growth: 100% for the first, 96.4% for the second.

First: CCOC(=O)CC1CSC(N/N=C/c2ccc(O)cc2)=N1 (stereo not given)
Second: C(=N\Nc1nnc2n1N=C(c1ccccc1)CS2)/c1ccc(OCc2ccccc2)cc1
The growth of the first is higher: 102% for the first, 91.1% for the second.

First: C(CCCSC1=NCCN1)CCSC1=NCCN1
Second: COc1ccc(-c2nc(SCCC(C)C)nc(N/N=C(/C)c3ccc(N)cc3)c2C#N)cc1
The growth of the first is higher: 104% for the first, 98.4% for the second.

Going from `COC1CC(O)C2=C(CC3C(/C(C)=C\CC=C(C)C)CCC3(C)O2)C1=O` (stereo not given) to `CO[C@H]1/C=C/O[C@@]2(C)Oc3c(C)c(O)c4c(O)c(c5c(nc6cc(C)ccn65)c4c3C2=O)NC(=O)/C(C)=C\C=C\[C@H](C)[C@H](O)[C@@H](C)C(O)[C@@H](C)[C@H](OC(C)=O)[C@@H]1C` (stereo not given in full), the growth rises from 95.2% to 104%.

Compared with `CC(C)=CC(=O)C1C(=O)c2ccccc2C1=O`, `COc1ccccc1NC(=O)n1c(=O)cc(C)c2ccc(O)cc21` is lower in growth: 106% for the first, 105% for the second.

Going from `O=C(/C=C/c1ccc([N+](=O)[O-])cc1)c1cccc(Nc2nc(Nc3ccccc3)nc(Nc3ccccc3)n2)c1` to `O=C(/C=C/c1cccc([N+](=O)[O-])c1)c1ccc(Nc2nc(Nc3ccc(F)cc3)nc(Nc3ccc(Cl)cc3)n2)cc1`, the growth rises from 72.7% to 83%.

Compared with `CCCCC/C=C/CCC(=O)N[C@H]1[C@H](Oc2c3cc4cc2Oc2ccc(cc2Cl)[C@@H](O[C@@H]2O[C@H](CO)[C@@H](O)[C@H](O)[C@H]2NC(C)=O)[C@@H]2NC(=O)[C@H](NC(=O)[C@@H]4NC(=O)[C@H]4NC(=O)[C@@H](Cc5ccc(c(Cl)c5)O3)NC(=O)[C@@H](N)c3ccc(O)c(c3)Oc3cc(O)cc4c3)c3ccc(O)c(c3)-c3c(O[C@H]4O[C@H](CO)[C@@H](O)[C@H](O)[C@@H]4O)cc(O)cc3[C@H](C(=O)O)NC2=O)O[C@H](CO)[C@H](O)[C@@H]1O`, `O=C(Nc1cccc2c1C(=O)c1cccc(NC(=O)c3ccc(C(=O)Nc4cccc5c4C(=O)c4cccc(NC(=O)c6ccccc6)c4C5=O)cc3)c1C2=O)c1ccccc1` is lower in growth: 99.8% for the first, 99.6% for the second.

Going from `COc1cc(NC(=O)c2cncnc2Nc2ccc3c(ccn3Cc3cccc(F)c3)c2)cc(OC)c1` to `COc1cccc(NC(=O)c2sc3nc(C)c(C(=O)c4ccccc4)cc3c2N)c1`, the growth falls from 40.4% to 35.1%.

Going from `CCN1CCN(c2nc(NNC(=O)c3ccc(OC)cc3)nc(N3CCN(C(c4ccccc4)c4ccccc4)CC3)n2)CC1` to `Cc1ccc(-c2nnc(SCc3nc(N)nc(Nc4ccccc4F)n3)n2-c2ccccc2)cc1`, the growth rises from 64.4% to 88.7%.

Compared with `CS(=O)(=O)c1cccc(Nc2ncc3cc(-c4ccccc4Cl)ccc3n2)c1`, `C#CCOc1cccc(Nc2c(Cl)c(CCl)nc3ccc(Oc4ccccc4)cc23)c1` is higher in growth: 13.8% for the first, 90.7% for the second.

First: CN1C(=O)N(C)C2C1NN=c1s/c(=C\c3ccccc3F)c(=O)n12 (stereo not given)
Second: O=C1NC(=O)C(=Cc2cc(-c3ccc(Cl)cc3)n(-c3ccccc3)n2)C(=O)N1
The growth of the first is lower: 21% for the first, 97.4% for the second.

Compared with `COc1cc(-c2ccc(-c3ccc(C(=N)N)s3)s2)cc(OC)c1OC`, `COc1ccc(NC(=O)c2sc3nc(C)c(C(=O)c4ccccc4)cc3c2N)cc1` is higher in growth: 32.8% for the first, 52% for the second.

Compared with `CCOC(=O)/C(=C\c1ccccc1Cl)P(=O)(OCC)OCC`, `O=C1/C(=C/c2cccc(Br)c2)COc2ccc(O)c(O)c21` is lower in growth: 64.9% for the first, 11.2% for the second.

Going from `Cc1ccc(C2=Nc3c(N)nc(N)nc3NC(c3cccc(Nc4ccnc5cc(C(F)(F)F)ccc45)c3)C2)cc1` (stereo not given) to `N#CC1=C(N)Oc2c(ccc3ccccc23)C1c1cc2ccccc2n2nnnc12` (stereo not given), the growth rises from 30.1% to 33.4%.

`c1ccc(Cn2cc3c(c2)-c2nc(Nc4ccccc4)ncc2CC3)cc1` showed a growth of 81.9% [100 µM].

In the case of `Cn1nc(-c2ccc(Cl)cc2)nc2c(=O)n(C)c(=O)nc1-2`, the growth is reported as -25.2% (active).
`Cc1cc2c(C(C)C)c(O)c(O)c(/C=N/O)c2c(O)c1-c1c(C)cc2c(C(C)C)c(O)c(O)c(/C=N/O)c2c1O` was tested, and the growth was 4.66% (active).
In the case of `CO[C@]12C=C/C(=C(/C(=O)OCc3cccnc3)C(=O)CCCCCCCC[C@]3(OC)C=C/C(=C(/C(=O)OCc4cccnc4)C(=O)CCCCCCCC1)O3)O2`, the growth is reported as -19.6% (active).
With `c1ccc(-c2nc(N3CCNCC3)c3oc(-c4ccccc4)nc3n2)cc1` the growth was -44.8% (active).
With `COC12C=C/C(=C(/C(=O)OCc3ccccn3)C(=O)CCCCCCCCC3(OC)C=C/C(=C(/C(=O)OCc4ccccn4)C(=O)CCCCCCCC1)O3)O2` the growth was 9.81% (active).
